Bioassay records as filed in PubChem.
HT1080 IDH1KD tx: HT-1080 IDH1 knockdown cell toxicity (counter line). HT-1080 IDH1 knockdown viability, ATP luminescence, 48 h. Potency, µM (doses to about 46.1 µM), without a hit: top-dose activity, negative = toxicity, usual class: cytotoxic. 2% of 360,000 active. AID 686971;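 also: potency is read from the fitted curve at half-maximal effect; 0% = DMSO wells and -100% = cell-free medium wells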
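In this qHTS, HT-1080 cells depleted of IDH1 are exposed for 48 h at 37 °C to compound titrations. Toxicity is scored from CellTiter-Glo luminescence, with DMSO as full viability and medium alone as none.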
HT1080NT lethal: kills 2HG-producing HT-1080-NT fibrosarcoma cells; HT-1080-NT fibrosarcoma viability, CellTiter-Glo ATP luminescence, 48 h; Potency, µM (series often up to 46.1 µM), inactives show at the highest dose activity, negative = less viability, hits mostly cytotoxic; 1.6% of 360,000 active;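 also: NT is the 2HG producing partner of a matched IDH1 knockdown line; potency is read from the fitted curve at half-maximal effect; 0% = DMSO-treated cells and -100% = media-only wells without cells; nearly all actives have a fitted effect of over 55% in size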
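Fibrosarcoma NT cells, 750 per well in 5% FBS RPMI, were exposed to compound for 48 hours. Viability: CellTiter-Glo luminescence.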
IL1B secr inh: blocks inflammasome-driven IL-1 beta release | THP-1 LPS/ATP IL-1B secretion, AlphaLISA, 16 h; hits give low values | 4.7% of 360,000 active | activity change, % at 57.5 µM; in the data active = activity change below about -50%; inconclusive = mostly about -30% to -49%
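THP-1 cells pretreated 1 hr with compounds (up to 57.5 uM final), then stimulated with LPS (250 ng/mL final) plus ATP (1.25 mM final); secreted IL-1B measured by AlphaLISA after 16 hr, decreased signal indicating inhibition.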
ELG1 repair inh: blocks ELG1-dependent DNA repair in HEK293T cells | HEK293T ELG1-luciferase reporter, luminescence, 16 h; DNA damage induced by 5-fluorouridine | Potency, µM (highest dose often 46.1 µM), without a hit: at the top dose activity change, negative = inhibition, most hits filed as inhibitors | 2.3% of 330,000 active | AID 504467; also: potency is read from the fitted curve at half-maximal effect; nearly all actives have a fitted effect of over 55% in size
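Luminescence from the luciferase reporter, measured 30 min after ONE-Glo reagent at room temperature, was the read-out. Beforehand, 2,000 cells per well were exposed for 16 hr at 37 °C to 5-fluorouridine together with compound or vehicle.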
DT40 TDP1 no CPT: qHTS for Inhibitors of human tyrosyl-DNA phosphodiesterase 1 (TDP1): qHTS in cells in absence of CPT; DT40 Tdp1-/- hTDP1 cells, no CPT, ATP luminescence, 48 h; Potency, µM (highest dose often 46.2 µM), for inactives: at the top dose activity change, negative = growth inhibition, actives largely listed as inhibitors; 15% of 420,000 active; also: potency is read from the fitted curve at half-maximal effect; nearly all actives have a fitted effect of over 55% in size
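Chicken DT40 Tdp1-/- cells complemented with human TDP1, screened without camptothecin (DMSO vehicle only), 400 cells/well. Compounds pin-transferred, cells incubated at 37 °C for at least 48 hr. Growth read as ATP-dependent luminescence (CellTiter-Glo, 30 min at RT).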
DT40 TDP1 CPT: DT40-hTDP1 cell growth loss with CPT | chicken DT40 Tdp1-/-;hTDP1 cells + 20 nM CPT, ATP luminescence, 48 h | 12% of 420,000 active | Potency, µM (doses to about 46.2 µM), for inactives: at the top dose activity change, negative = growth inhibition, actives largely listed as inhibitors; also: potency is read from the fitted curve at half-maximal effect; nearly all actives have a fitted effect of over 55% in size
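Chicken DT40 Tdp1-/- cells complemented with human TDP1, 400 cells/well, exposed to compounds plus 20 nM camptothecin for at least 48 h at 37 C; viability read as ATP content by CellTiter-Glo luminescence.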
* = called active by the depositor; ? = inconclusive; / = no result shown; [ ] = another dose, or the depositor's remark. A selection: hits, their analogues and other compounds. The true share with any hit is near 19%. Unless noted, calls follow the shape of the dose curve; as a rule, active = well fitted curve in the direction sought with a large enough effect; inconclusive = small, poorly fitted or top-dose-only effect, or another doubt; inactive = no such curve, though single readings can be large; an effect the other way counts as inactive or inconclusive. Unless noted, % is scaled to controls: 0 for no effect and ±100 for the full control effect.

SMILES	HT1080 IDH1KD tx	HT1080NT lethal	IL1B secr inh	ELG1 repair inh	DT40 TDP1 no CPT	DT40 TDP1 CPT
CCOC(=O)c1ccc2[nH]c3c(c2c1)CCCC3C(=O)OCC (stereo not drawn)	-16%	-11%	-10	-7%	-26%	-16%
CC(=O)Nc1ccc(S(=O)(=O)N(C)c2ccc(OCC(=O)NCCc3ccccc3F)cc2)cc1	-5%	-6%	?	/	?	?
CCCCCN(C(=O)CCC(=O)OCc1cccc(Br)c1)c1c(N)n(CCCC)c(=O)[nH]c1=O	-8%	-16%	-1	-17%	15µM*	?
CCCN(CC(=O)Nc1ccccc1C)C(=O)c1ccc(N2CCCC(C)C2)c([N+](=O)[O-])c1 (stereo not drawn)	-16%	-18%	-71*	/	?	?
CC12CCC(=O)CC1CCC1C2CCC2(C)C1CCC2(O)C(=O)CO (stereo not drawn)	-3%	-4%	-3	/	-23%	-17%
Cc1c(C)c2c(c(C)c1OC(=O)c1cccnc1)CC[C@@](C)(CCC[C@H](C)CCC[C@H](C)CCCC(C)C)O2	/	/	/	/	-7%	-3%
COc1cccc(CNC(=O)c2ccc(-n3c(C)cc4c3CCCC4)cc2)c1	/	/	/	/	16µM*	-83%
Cc1cc(C)c(NC(=O)CN2C(=O)CCSc3ccc(S(=O)(=O)N4CCCC4)cc32)c(C)c1	/	/	/	/	-21%	-8%
COc1cc(CNCc2c(C(=O)O)c(C)n(Cc3cccc(Cl)c3)c2C)cc(OC)c1OC	/	/	/	/	-1%	0%
CCCN(CCC)CC(O)CN1C(=O)N(CN2C(=O)N(CC(O)CN(CCC)CCC)C(=O)C2(C)C)C(C)(C)C1=O (stereo not drawn)	-5%	-29%	-65*	-2%	8%	5%
COc1ccc(C[C@H]2CN3C(=NC[C@@H]3Cc3ccccc3)N2C[C@H](C)NC(=O)CCC2CCCCC2)cc1	/	/	/	-18%	/	/
Cc1ccc(S(=O)(=O)N(CC(=O)Nc2cccc(N(C)S(C)(=O)=O)c2)c2ccc(Cl)c(Cl)c2)cc1	-24%	-12%	-25	?	23µM*	21µM*
CCCCN1C(=O)C(O)(c2c(C)[nH]c3ccccc23)c2cc(Br)ccc21 (stereo not drawn)	/	/	/	/	4.1µM*	5.8µM*
CCCCCCN1C[C@@H](n2cc(C3CC3)nn2)[C@H](O)C[C@@H]1c1ccccc1	15%	0%	0	/	?	-17%
NS(=O)(=O)c1ccc(CCNC(=O)/C=C/c2ccc([N+](=O)[O-])cc2)cc1	-1%	-4%	0	0%	15µM*	?
c1ccc(Nc2nc(N3CCOCC3)nc(N3CCOCC3)n2)cc1	-17%	-19%	/	?	16µM*	16µM*
CSc1ccccc1OCc1cc(C(=O)NC2CCc3ccccc32)no1 (stereo not drawn)	0%	-9%	40	18%	7%	-11%
c1ccc(-n2nnc3ccccc32)cc1	6%	9%	-3	?	-22%	-20%
C/C(=N\NC(=S)NCCc1ccccc1)c1ccc(C)cc1	-3%	-7%	-5	?	18µM*	?
CC(C)Cc1nnc(NC(=O)CCc2c[nH]c3ccccc23)s1	?	-19%	-18	-11%	-19%	?
